One assay deals with Furin (Homo sapiens) (UniProt P09958). Put plainly: Furin counterscreen qHTS for Zika virus inhibitors (AID 1347149). Note: nearly all actives have a fitted effect of over 70% in size. Note: potency is the fitted concentration of half-maximal effect. In outline: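 Counterscreen measures cleavage of 2 microM BOC-RVRR-AMC, below its ~15 microM Km, by 5 nM full-length human furin at pH 7.0 after a 15-min compound preincubation. Inhibition derives from the 15-min fluorescence increase at 37C.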
(Counterscreens check selectivity or assay interference.)

Assay [1] in a line: Confirmatory screen GU Rhodamine qHTS for Zika virus inhibitors qHTS (AID 1347157). Note: nearly all actives have a fitted effect of over 70% in size. In outline:
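Percent inhibition derives from the 15-min fluorescence change (ex 480, em 540 nm), normalized to no-enzyme and no-inhibitor wells. Reactions contained 25 nM NS2B-NS3 complex and 1.5 microM substrate in 10 mM Tris-HCl pH 8.0.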
Background: qHTS replaces the single test concentration by a dilution series.

The nature of assay [2]: Confirmatory screen NINDS Rhodamine qHTS for Zika virus inhibitors (AID 1347161).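 Note: purified Zika NS2B-NS3 protease with linked NS2B cofactor domain and Rhodamine110 peptide substrate; series mostly up to about 110 µM; nearly all actives have a fitted effect of over 60% in size.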 In outline:
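Percent inhibition, normalized to uninhibited and enzyme-free controls, is fitted to a 4-parameter Hill equation. Fluorescence change comes from a 15-min cleavage of 1.5 microM bis-peptide Rhodamine110 substrate by 25 nM linked NS2B-NS3 at room temperature.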

A short description of assay [3]: Tertiary RLuc qRT-PCR qHTS assay for Zika virus inhibitors (AID 1347169). Note: top concentration of the series differs between compounds; nearly all actives have a fitted effect of over 55% in size. In outline: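 Vero cells (1,000/well) infected with recombinant ZIKV-RLuc (Cambodian) at MOI 1-2 after compound addition, 48-72 hrs at 37 degrees C. Live-cell Renilla luciferase substrate added; luminescence read after 1-1.5 hrs.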
The target of assay [4] is Calcium and integrin-binding protein 1 (Homo sapiens) (UniProt Q99828). Kind of assay: Primary qHTS for Identification of Calcium Integrin Binding Protein 1 (CIB1) Competitor (AID 1508620).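 Note: GST tagged CIB1 binding a fluorescein labelled alphaIIb integrin peptide tracer; top concentration of the series differs between compounds.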 In outline:
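Fluorescence polarization competition: CIB1-GST (1 uM final) preincubated with compound 15 min at room temperature, then FITC-labeled alphaIIb peptide (100 nM final) added for another 15 min. Polarization read at Ex 480/Em 540.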

Records with an inconclusive call do not appear. Values without a mark were called inactive. The source made the active and inactive calls. Calls come from the whole dose curve; as a rule, active = well fitted curve in the direction sought with a large enough effect; inconclusive = small, poorly fitted or top-dose-only effect, or another doubt; inactive = no such curve, though single readings can be large; an effect the other way counts as inactive or inconclusive.

Chain of Furin (Homo sapiens) (P09958 whole entry, looked up): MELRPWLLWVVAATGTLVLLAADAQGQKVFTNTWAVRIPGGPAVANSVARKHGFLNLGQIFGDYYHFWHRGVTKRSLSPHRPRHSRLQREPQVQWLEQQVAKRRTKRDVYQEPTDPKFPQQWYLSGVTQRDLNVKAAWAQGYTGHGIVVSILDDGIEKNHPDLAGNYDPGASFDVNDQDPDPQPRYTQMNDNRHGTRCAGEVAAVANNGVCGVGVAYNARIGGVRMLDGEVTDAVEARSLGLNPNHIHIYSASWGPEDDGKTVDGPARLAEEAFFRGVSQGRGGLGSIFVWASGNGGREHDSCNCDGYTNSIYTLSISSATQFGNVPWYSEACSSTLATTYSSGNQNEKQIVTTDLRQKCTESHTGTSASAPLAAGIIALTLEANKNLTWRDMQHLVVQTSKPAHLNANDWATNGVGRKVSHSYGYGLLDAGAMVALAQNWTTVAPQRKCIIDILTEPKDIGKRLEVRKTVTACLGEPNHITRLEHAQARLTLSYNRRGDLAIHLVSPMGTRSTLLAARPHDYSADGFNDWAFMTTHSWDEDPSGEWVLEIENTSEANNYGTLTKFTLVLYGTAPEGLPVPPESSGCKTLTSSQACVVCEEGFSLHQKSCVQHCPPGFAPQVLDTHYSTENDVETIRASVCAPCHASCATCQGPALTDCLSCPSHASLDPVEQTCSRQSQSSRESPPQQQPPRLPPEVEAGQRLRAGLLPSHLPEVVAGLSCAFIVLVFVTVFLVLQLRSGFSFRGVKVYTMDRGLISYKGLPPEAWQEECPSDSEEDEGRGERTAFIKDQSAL
Chain of Calcium and integrin-binding protein 1 (Homo sapiens) (Q99828 whole entry, looked up): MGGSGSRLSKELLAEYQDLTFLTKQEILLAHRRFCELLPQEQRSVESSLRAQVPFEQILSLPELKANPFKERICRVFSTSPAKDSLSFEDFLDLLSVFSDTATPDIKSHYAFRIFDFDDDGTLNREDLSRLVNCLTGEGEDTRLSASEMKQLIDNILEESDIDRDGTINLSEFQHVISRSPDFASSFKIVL

As to `O=C(OCC#CCSc1nnc(-c2cccc3ccccc23)o1)c1ccc(SC(F)(F)F)cc1`, in the assay with Furin (Homo sapiens), the Potency is 52.7 µM (active). For the same compound, the Potency result in assay [1], in assay [2] and in assay [3] was “inactive” each time. Besides, the result in assay [4] was inactive.
Consider `O=C(Nc1cccc(C(=O)OCc2cc(=O)n3c4c(sc3n2)CCCC4)c1)c1ccc(Cl)cc1`, for which the Potency with Furin (Homo sapiens) is 52.7 µM (active). The Potency entry in assay [1], in assay [2] and in assay [3] was “inactive” throughout.
Consider `O=C(OCC#CCSc1nnc(-c2cccc3ccccc23)o1)c1ccc(OC(F)(F)F)cc1`, for which the Potency with Furin (Homo sapiens) was 46.9 µM (active). In addition, the Potency entry in assay [1], in assay [2] and in assay [3] was “inactive” in each case. For the same compound, the outcome in assay [4] was inactive.
For `O=C(OCC#CCSc1nnc(-c2cc3ccccc3cc2O)o1)c1ccc(F)cc1`, the Potency with Furin (Homo sapiens) was 83.5 µM (active). Besides, the Potency result in assay [1] and in assay [2] was “inactive” throughout. Moreover, in assay [4], the result was inactive.
Take `Cc1c(Cl)cccc1NC(=O)CSc1ncccc1C(=O)Oc1ccccc1Cl`: the Potency entry (with Furin (Homo sapiens); in assay [1]; in assay [2]; in assay [3]) was “inactive” throughout.
For the compound `O=C(Nc1ccc(C(=O)OCc2cc(=O)n3c4c(sc3n2)CCCC4)cc1)c1ccc(Cl)cc1`, in the assay with Furin (Homo sapiens), the Potency was 46.9 µM (active). Further, the Potency entry in assay [1] and in assay [3] was “inactive” in each case.
Take `COC(=O)c1ccc(NC(=O)CSc2ccc(-c3sc(-c4ccccc4)nc3C)nn2)cc1`: in the assay with Furin (Homo sapiens), the Potency was 46.9 µM (active). The Potency result in assay [1], in assay [2] and in assay [3] was “inactive” in each case.
On to `O=C(OCC#CCSc1nnc(-c2ccccc2F)o1)c1ccc(F)cc1`, for which the Potency entry (with Furin (Homo sapiens); in assay [1]; in assay [2]; in assay [3]) was “inactive” each time. In assay [4], the result was inactive.
Regarding `O=C(OCC#CCSc1nnc(-c2cccc3ccccc23)o1)c1ccc(OC(F)F)cc1`, the Potency in the assay with Furin (Homo sapiens) was 41.8 µM (active). In addition, the Potency entry in assay [1] and in assay [2] was “inactive” throughout. Moreover, the outcome in assay [4] was inactive.
`COc1ccc(S(=O)(=O)c2c(Nc3cccc(Cl)c3)sc(C(=O)c3ccccc3)c2N)cc1`: the Potency with Furin (Homo sapiens) was 52.7 µM (active). Further, the Potency result in assay [1], in assay [2] and in assay [3] was “inactive” each time.
In the case of `O=C(COc1ccccc1F)Nc1ccc(C(=O)OCc2cc(=O)n3nc(C4CC4)sc3n2)cc1`, the Potency result (in the assay with Furin (Homo sapiens); in assay [1]; in assay [3]) was “inactive” throughout.
As to `COCCOC(=O)c1c(C)n(S(=O)(=O)c2ccc(C)cc2)c2ccc(NS(=O)(=O)c3ccc(C)cc3)cc12`, the Potency entry (in the assay with Furin (Homo sapiens); in assay [1]; in assay [2]; in assay [3]) was “inactive” in each case.
On to `O=C(COc1ccc(F)cc1)Nc1ccc(C(=O)OCc2cc(=O)n3nc(C4CC4)sc3n2)cc1`, for which the Potency result (with Furin (Homo sapiens); in assay [1]; in assay [3]) was “inactive” in each case.
Take `CC(C)c1nn2c(=O)cc(COC(=O)c3ccc(NC(=O)COc4ccccc4)cc3)nc2s1`: the Potency result (with Furin (Homo sapiens); in assay [1]; in assay [2]; in assay [3]) was “inactive” throughout.
On to `CCCCc1nn2c(=O)cc(COC(=O)c3ccc(NC(=O)c4cccc(OC)c4)cc3)nc2s1`, for which, in the assay with Furin (Homo sapiens), the Potency was 41.8 µM (active). Besides, the Potency result in assay [1] and in assay [3] was “inactive” throughout.
On to `O=C(OCC#CCSc1nnc(-c2cccc3ccccc23)o1)c1sc2ccccc2c1Cl`, for which the Potency with Furin (Homo sapiens) is 46.9 µM (active). The Potency result in assay [1], in assay [2] and in assay [3] was “inactive” in each case.
For `O=C(CSc1nnc(-c2cccc([S+](=O)([O-])NC3CCCC3)c2)n1-c1ccccc1)Nc1ccc(C(=O)O)cc1`, the Potency result (with Furin (Homo sapiens); in assay [1]; in assay [3]) was “inactive” each time.
For the compound `O=C(OCC#CCSc1nnc(-c2cccc3ccccc23)o1)c1cc(F)c(F)c(F)c1`, the Potency with Furin (Homo sapiens) was 46.9 µM (active). The Potency result in assay [1], in assay [2] and in assay [3] was “inactive” in each case. Besides, in assay [4], the outcome was inactive.

The values are drawn from PubChem BioAssay (NCATS).
